Numbering of substitutions follows the chain as printed.
What was measured:
Test in all cases: PBM; 200 nM protein, PBS
Settings in all cases: dsDNA, one strand shown
SHOX [1] = target: SHOX (Homo sapiens, UniProt O15266 103-189)
VENTX [2] = target: T1, VENTX (Homo sapiens, UniProt O95231 78-163, R121Q)
T1 sequence: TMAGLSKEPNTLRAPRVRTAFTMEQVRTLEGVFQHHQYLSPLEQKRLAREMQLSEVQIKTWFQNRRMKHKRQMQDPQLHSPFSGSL

VENTX [3] = target: T2, VENTX (Homo sapiens, UniProt O95231 78-163)
T2 sequence: T1 sequence with Q44R

PAX4 [4] = target: T3, PAX4 (Homo sapiens, UniProt O43316 9-242, R200K)
T3 sequence: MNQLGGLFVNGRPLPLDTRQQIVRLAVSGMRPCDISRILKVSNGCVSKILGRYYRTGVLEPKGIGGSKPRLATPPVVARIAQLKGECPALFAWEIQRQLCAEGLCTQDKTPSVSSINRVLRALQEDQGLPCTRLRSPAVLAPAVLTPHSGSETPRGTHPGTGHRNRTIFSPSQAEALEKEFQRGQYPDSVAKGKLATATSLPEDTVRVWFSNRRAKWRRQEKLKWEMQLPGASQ

VENTX [5] = target: T4, VENTX (Homo sapiens, UniProt O95231 78-163, Y115F)
T4 sequence: T1 sequence with Y38F, Q44R

PAX4 [6] = target: T5, PAX4 (Homo sapiens, UniProt O43316 9-242)
T5 sequence: T3 sequence with K192R

HESX1 [7] = target: HESX1 (Homo sapiens, UniProt Q9UBX0 95-180)
MSX2 [8] = target: MSX2 (Homo sapiens, UniProt P35548 130-214, R199I)
PAX4 [9] = target: T6, PAX4 (Homo sapiens, UniProt O43316 9-242, R200Q)
T6 sequence: T3 sequence with K192Q

SHOX [10] = target: SHOX (Homo sapiens, UniProt O15266 103-189, R173C)
PAX4 [11] = target: T7, PAX4 (Homo sapiens, UniProt O43316 9-242, F177V)
T7 sequence: T3 sequence with F169V, K192R

MSX2 [12] = target: MSX2 (Homo sapiens, UniProt P35548 130-214)
PAX4 [13] = target: T8, PAX4 (Homo sapiens, UniProt O43316 9-242, F177Y)
T8 sequence: T3 sequence with F169Y, K192R

VAX1 [14] = target: VAX1 (Homo sapiens, UniProt Q5SQQ9 86-172)
HESX1 [15] = target: HESX1 (Homo sapiens, UniProt Q9UBX0 95-180, P111T)
MSX2 [16] = target: MSX2 (Homo sapiens, UniProt P35548 130-214, F161Y)
HESX1 [17] = target: HESX1 (Homo sapiens, UniProt Q9UBX0 95-180, F115L)
VAX1 [18] = target: VAX1 (Homo sapiens, UniProt Q5SQQ9 86-172, T142I)
PAX4 [19] = target: T9, PAX4 (Homo sapiens, UniProt O43316 9-242, R227W)
T9 sequence: T3 sequence with K192R, R219W

VAX1 [20] = target: VAX1 (Homo sapiens, UniProt Q5SQQ9 86-172, K157R)
Chain of VAX1 (Homo sapiens, UniProt Q5SQQ9 86-172, K157R) (Q5SQQ9 86-172 K157R): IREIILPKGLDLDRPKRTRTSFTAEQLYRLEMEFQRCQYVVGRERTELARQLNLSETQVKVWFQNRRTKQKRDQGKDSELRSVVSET

Chain of MSX2 (Homo sapiens, UniProt P35548 130-214) (P35548 130-214): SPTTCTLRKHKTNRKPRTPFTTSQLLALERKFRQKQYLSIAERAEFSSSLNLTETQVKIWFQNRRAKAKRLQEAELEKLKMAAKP
Chain of MSX2 (Homo sapiens, UniProt P35548 130-214, F161Y) (P35548 130-214 F161Y): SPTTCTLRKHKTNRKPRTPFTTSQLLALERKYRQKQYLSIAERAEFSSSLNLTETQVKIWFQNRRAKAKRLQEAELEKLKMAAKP
Chain of VAX1 (Homo sapiens, UniProt Q5SQQ9 86-172) (Q5SQQ9 86-172): as the sequence (Q5SQQ9 86-172 K157R) above, with R72K counted along it
Chain of HESX1 (Homo sapiens, UniProt Q9UBX0 95-180, F115L) (Q9UBX0 95-180 F115L): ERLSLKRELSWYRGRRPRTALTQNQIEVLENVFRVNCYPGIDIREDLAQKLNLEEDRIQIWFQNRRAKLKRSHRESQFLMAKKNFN
Chain of MSX2 (Homo sapiens, UniProt P35548 130-214, R199I) (P35548 130-214 R199I): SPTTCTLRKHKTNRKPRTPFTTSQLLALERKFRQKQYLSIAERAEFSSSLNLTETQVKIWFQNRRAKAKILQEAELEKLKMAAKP
Chain of VAX1 (Homo sapiens, UniProt Q5SQQ9 86-172, T142I) (Q5SQQ9 86-172 T142I): as the sequence (Q5SQQ9 86-172 K157R) above, with T57I, R72K counted along it
Chain of SHOX (Homo sapiens, UniProt O15266 103-189, R173C) (O15266 103-189 R173C): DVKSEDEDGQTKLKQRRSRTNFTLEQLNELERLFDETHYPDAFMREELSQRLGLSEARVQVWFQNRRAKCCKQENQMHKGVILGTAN
Chain of HESX1 (Homo sapiens, UniProt Q9UBX0 95-180, P111T) (Q9UBX0 95-180 P111T): as the sequence (Q9UBX0 95-180 F115L) above, with P17T, L21F counted along it
Chain of HESX1 (Homo sapiens, UniProt Q9UBX0 95-180) (Q9UBX0 95-180): as the sequence (Q9UBX0 95-180 F115L) above, with L21F counted along it
Chain of SHOX (Homo sapiens, UniProt O15266 103-189) (O15266 103-189): as the sequence (O15266 103-189 R173C) above, with C71R counted along it

Sequence | binding signal (SHOX [1]) | binding signal (VENTX [2]) | binding signal (VENTX [3]) | binding signal (PAX4 [4]) | binding signal (VENTX [5]) | binding signal (PAX4 [6]) | binding signal (HESX1 [7]) | binding signal (MSX2 [8]) | binding signal (PAX4 [9]) | binding signal (SHOX [10]) | binding signal (PAX4 [11]) | binding signal (MSX2 [12]) | binding signal (PAX4 [13]) | binding signal (VAX1 [14]) | binding signal (HESX1 [15]) | binding signal (MSX2 [16]) | binding signal (HESX1 [17]) | binding signal (VAX1 [18]) | binding signal (PAX4 [19]) | binding signal (VAX1 [20])
GTAATTAA | 12.8 upbm affinity estimate (log intensity, higher = more binding, comparable within an allelic series) | 12.4 upbm affinity estimate (log intensity, higher = more binding, comparable within an allelic series) | 13 upbm affinity estimate (log intensity, higher = more binding, comparable within an allelic series) | 12 upbm affinity estimate (log intensity, higher = more binding, comparable within an allelic series) | 12.4 upbm affinity estimate (log intensity, higher = more binding, comparable within an allelic series) | 12.6 upbm affinity estimate (log intensity, higher = more binding, comparable within an allelic series) | 13.3 upbm affinity estimate (log intensity, higher = more binding, comparable within an allelic series) | 13.2 upbm affinity estimate (log intensity, higher = more binding, comparable within an allelic series) | 12.5 upbm affinity estimate (log intensity, higher = more binding, comparable within an allelic series) | 10.3 upbm affinity estimate (log intensity, higher = more binding, comparable within an allelic series) | 10.8 upbm affinity estimate (log intensity, higher = more binding, comparable within an allelic series) | 14.1 upbm affinity estimate (log intensity, higher = more binding, comparable within an allelic series) | 11.3 upbm affinity estimate (log intensity, higher = more binding, comparable within an allelic series) | 13.8 upbm affinity estimate (log intensity, higher = more binding, comparable within an allelic series) | 11.8 upbm affinity estimate (log intensity, higher = more binding, comparable within an allelic series) | 13.7 upbm affinity estimate (log intensity, higher = more binding, comparable within an allelic series) | 8.12 upbm affinity estimate (log intensity, higher = more binding, comparable within an allelic series) | 13.9 upbm affinity estimate (log intensity, higher = more binding, comparable within an allelic series) | 11.2 upbm affinity estimate (log intensity, higher = more binding, comparable within an allelic series) | 13.9 upbm affinity estimate (log intensity, higher = more binding, comparable within an allelic series)
GTAATTAC | 12.4 upbm affinity estimate (log intensity, higher = more binding, comparable within an allelic series) | 12.4 upbm affinity estimate (log intensity, higher = more binding, comparable within an allelic series) | 12.9 upbm affinity estimate (log intensity, higher = more binding, comparable within an allelic series) | 12 upbm affinity estimate (log intensity, higher = more binding, comparable within an allelic series) | 12.4 upbm affinity estimate (log intensity, higher = more binding, comparable within an allelic series) | 12.5 upbm affinity estimate (log intensity, higher = more binding, comparable within an allelic series) | 12.6 upbm affinity estimate (log intensity, higher = more binding, comparable within an allelic series) | 13.2 upbm affinity estimate (log intensity, higher = more binding, comparable within an allelic series) | 12.5 upbm affinity estimate (log intensity, higher = more binding, comparable within an allelic series) | 9.86 upbm affinity estimate (log intensity, higher = more binding, comparable within an allelic series) | 10.6 upbm affinity estimate (log intensity, higher = more binding, comparable within an allelic series) | 14.2 upbm affinity estimate (log intensity, higher = more binding, comparable within an allelic series) | 11.1 upbm affinity estimate (log intensity, higher = more binding, comparable within an allelic series) | 13.9 upbm affinity estimate (log intensity, higher = more binding, comparable within an allelic series) | 11 upbm affinity estimate (log intensity, higher = more binding, comparable within an allelic series) | 13.9 upbm affinity estimate (log intensity, higher = more binding, comparable within an allelic series) | 7.87 upbm affinity estimate (log intensity, higher = more binding, comparable within an allelic series) | 13.9 upbm affinity estimate (log intensity, higher = more binding, comparable within an allelic series) | 11 upbm affinity estimate (log intensity, higher = more binding, comparable within an allelic series) | 13.9 upbm affinity estimate (log intensity, higher = more binding, comparable within an allelic series)
GATAATTA | 12.6 upbm affinity estimate (log intensity, higher = more binding, comparable within an allelic series) | 12.5 upbm affinity estimate (log intensity, higher = more binding, comparable within an allelic series) | 12.8 upbm affinity estimate (log intensity, higher = more binding, comparable within an allelic series) | 12 upbm affinity estimate (log intensity, higher = more binding, comparable within an allelic series) | 12.3 upbm affinity estimate (log intensity, higher = more binding, comparable within an allelic series) | 12.6 upbm affinity estimate (log intensity, higher = more binding, comparable within an allelic series) | 13.4 upbm affinity estimate (log intensity, higher = more binding, comparable within an allelic series) | 13.3 upbm affinity estimate (log intensity, higher = more binding, comparable within an allelic series) | 12.4 upbm affinity estimate (log intensity, higher = more binding, comparable within an allelic series) | 10.1 upbm affinity estimate (log intensity, higher = more binding, comparable within an allelic series) | 10.8 upbm affinity estimate (log intensity, higher = more binding, comparable within an allelic series) | 14.1 upbm affinity estimate (log intensity, higher = more binding, comparable within an allelic series) | 11.3 upbm affinity estimate (log intensity, higher = more binding, comparable within an allelic series) | 13.7 upbm affinity estimate (log intensity, higher = more binding, comparable within an allelic series) | 11.9 upbm affinity estimate (log intensity, higher = more binding, comparable within an allelic series) | 13.7 upbm affinity estimate (log intensity, higher = more binding, comparable within an allelic series) | 8.2 upbm affinity estimate (log intensity, higher = more binding, comparable within an allelic series) | 13.8 upbm affinity estimate (log intensity, higher = more binding, comparable within an allelic series) | 11.2 upbm affinity estimate (log intensity, higher = more binding, comparable within an allelic series) | 13.7 upbm affinity estimate (log intensity, higher = more binding, comparable within an allelic series)
TAATTAAA | 12.8 upbm affinity estimate (log intensity, higher = more binding, comparable within an allelic series) | 12.1 upbm affinity estimate (log intensity, higher = more binding, comparable within an allelic series) | 12.5 upbm affinity estimate (log intensity, higher = more binding, comparable within an allelic series) | 12 upbm affinity estimate (log intensity, higher = more binding, comparable within an allelic series) | 11.9 upbm affinity estimate (log intensity, higher = more binding, comparable within an allelic series) | 12.5 upbm affinity estimate (log intensity, higher = more binding, comparable within an allelic series) | 13.1 upbm affinity estimate (log intensity, higher = more binding, comparable within an allelic series) | 12.9 upbm affinity estimate (log intensity, higher = more binding, comparable within an allelic series) | 12.4 upbm affinity estimate (log intensity, higher = more binding, comparable within an allelic series) | 10.6 upbm affinity estimate (log intensity, higher = more binding, comparable within an allelic series) | 11 upbm affinity estimate (log intensity, higher = more binding, comparable within an allelic series) | 13.9 upbm affinity estimate (log intensity, higher = more binding, comparable within an allelic series) | 11.3 upbm affinity estimate (log intensity, higher = more binding, comparable within an allelic series) | 13.3 upbm affinity estimate (log intensity, higher = more binding, comparable within an allelic series) | 12.1 upbm affinity estimate (log intensity, higher = more binding, comparable within an allelic series) | 13.5 upbm affinity estimate (log intensity, higher = more binding, comparable within an allelic series) | 8.41 upbm affinity estimate (log intensity, higher = more binding, comparable within an allelic series) | 13.4 upbm affinity estimate (log intensity, higher = more binding, comparable within an allelic series) | 11.2 upbm affinity estimate (log intensity, higher = more binding, comparable within an allelic series) | 13.4 upbm affinity estimate (log intensity, higher = more binding, comparable within an allelic series)
CTAATTAA | 13.4 upbm affinity estimate (log intensity, higher = more binding, comparable within an allelic series) | 12.7 upbm affinity estimate (log intensity, higher = more binding, comparable within an allelic series) | 13.1 upbm affinity estimate (log intensity, higher = more binding, comparable within an allelic series) | 12.3 upbm affinity estimate (log intensity, higher = more binding, comparable within an allelic series) | 12.4 upbm affinity estimate (log intensity, higher = more binding, comparable within an allelic series) | 12.9 upbm affinity estimate (log intensity, higher = more binding, comparable within an allelic series) | 13.6 upbm affinity estimate (log intensity, higher = more binding, comparable within an allelic series) | 13.3 upbm affinity estimate (log intensity, higher = more binding, comparable within an allelic series) | 12.9 upbm affinity estimate (log intensity, higher = more binding, comparable within an allelic series) | 11.1 upbm affinity estimate (log intensity, higher = more binding, comparable within an allelic series) | 11.2 upbm affinity estimate (log intensity, higher = more binding, comparable within an allelic series) | 14.1 upbm affinity estimate (log intensity, higher = more binding, comparable within an allelic series) | 11.7 upbm affinity estimate (log intensity, higher = more binding, comparable within an allelic series) | 13.7 upbm affinity estimate (log intensity, higher = more binding, comparable within an allelic series) | 12.6 upbm affinity estimate (log intensity, higher = more binding, comparable within an allelic series) | 13.7 upbm affinity estimate (log intensity, higher = more binding, comparable within an allelic series) | 8.61 upbm affinity estimate (log intensity, higher = more binding, comparable within an allelic series) | 13.8 upbm affinity estimate (log intensity, higher = more binding, comparable within an allelic series) | 11.5 upbm affinity estimate (log intensity, higher = more binding, comparable within an allelic series) | 13.8 upbm affinity estimate (log intensity, higher = more binding, comparable within an allelic series)

Source: PMC11006913
